Screening results as filed in PubChem BioAssay.
An excerpt weighted towards active compounds, which were near 6.8% of everything screened.
Pf Dd2 growth: P. falciparum Dd2 growth inhibition. hit rate 2.3% among 94,000. AID 1159554. activity change, % at 10 µM. SYBR Green, 72 h; hits give low values; in the data active = activity change below about -80%; inconclusive = no clear call, values can overlap the other calls
C diff HTS: blocks growth of Clostridium difficile; growth activity, negative = inhibition, % at 16 µg/mL (by protocol); Clostridium difficile clinical isolate growth, OD600, 24 h; hits give low values; hit rate 0.25% among 86,000;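 active = mean growth activity at or below -80% and every replicate also at or below -80%; inconclusive = mean at or below -80% but some replicate above -80%; inactive = mean growth activity above -80%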;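 note: 0% = DMSO wells and -100% = levofloxacin 16 µg/mL wells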
T cruzi growth: blocks T. cruzi growth in NIH3T3 culture. T. cruzi beta-gal in NIH3T3, GalScreen luminescence, 90 h. inhibition, % at 8.34 µM. hit rate 5.9% among 77,000. AID 624255;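 active = mean inhibition above about 93%, with at least 55% of replicates each passing it, limit read from the data, passing the limit was not always enough; inconclusive = only one of those two conditions holds; inactive = neither condition holds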
Starred values were filed as active, the others as inactive; ? = inconclusive; . = no result given; ! = a repeat was not active.

SMILES | Pf Dd2 growth | C diff HTS | T cruzi growth
CN(C)C(=O)c1ccc(-c2ccc3c(c2)[C@@H]2[C@@H](CCN2C(=O)C2CCC2)[C@H](CO)N3C)cc1 | 0 | 0 | 30
COc1ccc(NC(=O)Nc2ccc3c(c2)C(=O)N([C@H](C)CO)C[C@@H](C)[C@@H](CN(C)S(=O)(=O)c2ccc(F)cc2)OCCCC[C@@H](C)O3)cc1 | -81* | -7 | 96
C[C@@H]1CN([C@H](C)CO)C(=O)c2cc(C#Cc3ccncc3)cnc2O[C@@H]1CN(C)Cc1ccncc1 | 19 | 7 | .
CC(C)NC(=O)N1[C@H](C#N)[C@H](c2ccc(C#CC3CCCCC3)cc2)[C@@H]1CO | -81* | -5 | 93
Cc1ccc(S(=O)(=O)N(C)C[C@@H]2OCCCC[C@@H](C)Oc3ccc(NC(=O)Cc4ccccc4)cc3C(=O)N([C@H](C)CO)C[C@@H]2C)cc1 | -81* | . | 53
C[C@H]1CN([C@@H](C)CO)S(=O)(=O)c2ccc(-c3ccc(C(=O)N(C)C)cc3)cc2O[C@H]1CN(C)C(=O)Cc1ccccn1 | -11 | -8 | 66
COc1ccc2c3c(n(C)c2c1)[C@@H](CO)NCC31CN(C(=O)c2cccc(F)c2)C1 | -82* | 0 | .
COc1ccc(S(=O)(=O)Nc2ccc3c(c2)CC(=O)N([C@H](C)CO)C[C@H](C)[C@@H](CN(C)C(=O)Nc2ccc4c(c2)OCO4)O3)cc1 | 1 | 6 | 42
C[C@@H]1CCCCO[C@H](CN(C)C(=O)Nc2ccc(C(F)(F)F)cc2)[C@@H](C)CN([C@H](C)CO)C(=O)c2cc(NC(=O)Nc3cccc4ccccc34)ccc2O1 | -82* | -16 | 43
CN1C(=O)c2cc(NC(=O)c3ccccc3)ccc2OC[C@H]2O[C@@H](CC(=O)NCC3CC3)CC[C@H]21 | -7 | 16 | -8
O=C(c1ccccc1F)N1CC(=O)N2[C@@H](CO)[C@@H](c3ccc(-c4cccnc4)cc3)[C@@H]2C1 | -4 | -6 | .
C[C@@H]1CN([C@@H](C)CO)S(=O)(=O)c2ccc(C#CCN(C)C)cc2O[C@@H]1CN(C)Cc1ccc2c(c1)OCO2 | -54 | 3 | 85
Cc1noc(C)c1S(=O)(=O)Nc1ccc2c(c1)CC(=O)N([C@@H](C)CO)C[C@@H](C)[C@@H](CN(C)S(=O)(=O)c1c(C)noc1C)O2 | 5 | -2 | -2
COc1ccccc1S(=O)(=O)N[C@H]1CC[C@@H](CC(=O)N2CCCCC2)O[C@H]1CO | 25 | 1 | 13
CCC(=O)N1CC2(C1)CN(Cc1ccc3c(c1)OCO3)[C@H](CO)c1c2c2ccc(OC)cc2n1C | -21 | -6 | .
COc1ccccc1-c1ccc([C@H]2[C@@H](C#N)N(C(=O)C3CCC3)[C@@H]2CO)cc1 | 11 | -3 | 95
C[C@@H]1CN([C@@H](C)CO)C(=O)Cc2cc(NC(=O)Cc3ccccc3)ccc2O[C@H]1CN(C)S(=O)(=O)c1ccc(Cl)cc1 | -70 | 0 | 23
N#C[C@@H]1[C@H](c2ccc(-c3cccc(F)c3)cc2)[C@@H](CO)N1C(=O)NC1CCCC1 | -87* | 11 | 78
C[C@@H]1CN([C@H](C)CO)S(=O)(=O)c2ccc(C3=CCCCC3)cc2O[C@@H]1CN(C)C(=O)C1CC1 | 20 | -3 | 37
C[C@H]1CN([C@@H](C)CO)S(=O)(=O)c2ccc(Br)cc2O[C@H]1CN(C)Cc1ccccc1F | -4 | 0 | .
C[C@H]1CN([C@@H](C)CO)C(=O)c2cc(C#CC3CC3)cnc2O[C@@H]1CN(C)C(=O)c1ccncc1 | 36 | . | 15
C[C@@H]1CCCCO[C@@H](CN(C)C(=O)Nc2ccc(F)cc2)[C@@H](C)CN([C@H](C)CO)C(=O)c2cc(N(C)C)ccc2O1 | 26 | 0 | 53
CC(C)NC(=O)N(C)C[C@@H]1Oc2ccc(NC(=O)Nc3ccc(F)cc3)cc2CC(=O)N([C@@H](C)CO)C[C@H]1C | -13 | -7 | -2
O=C(C1CC1)N1CC2(C1)[C@@H](c1ccccc1)[C@@H](CO)N2Cc1ccccc1F | -43 | -2 | .
COc1ccc(-c2ccc3c(c2)[C@@H]2[C@@H](CCN2C(=O)Cc2cccnc2)[C@H](CO)N3C)cc1 | -3 | -4 | 76
SMILES | Pf Dd2 growth | C diff HTS | T cruzi growth
COc1ccc(C#Cc2ccc([C@H]3[C@@H](CO)N4CCCCN(C(=O)Nc5cccc(F)c5)C[C@H]34)cc2)cc1 | ? | -89* | 66
Cc1noc(C)c1NC(=O)N[C@H]1C=C[C@H](CC(=O)N2CCCCC2)O[C@H]1CO | 14 | 6 | 22
CC=Cc1ccc2n(c1=O)C[C@H]1[C@H](CO)[C@@H](C(=O)NCCc3ccncc3)N(CCC(F)(F)F)[C@@H]21 (mixture of isomers) | 7 | -1 | 41
O=C(C[C@@H]1CC[C@@H]2[C@H](COC[C@H](O)CN2S(=O)(=O)c2ccc(Cl)cc2)O1)NCCN1CCCCC1 | -13 | -2 | .
Cc1cccc(-c2ccc([C@@H]3[C@@H]4CN(C(=O)CN(C)C)C[C@H]3N4)cc2)c1 | -85* | 29 | .
Cc1ccccc1-c1ccc(C2[C@@H]3CN(Cc4cccnc4)C[C@H]2N3)cc1 (stereo partly specified) | -90*! | -6 | .
CCC(=O)NC[C@@H]1[C@@H](c2ccc(C3=CCCC3)cc2)[C@@H](CO)N1CC1CCCC1 | -73 | 5 | .
O=C(C[C@@H]1CC[C@H]2[C@@H](COC[C@H](O)CN2Cc2ccc3c(c2)OCO3)O1)Nc1ccccc1 | -14 | . | 41
COc1ccccc1NC(=O)N(C)C[C@@H]1OCc2ccccc2-c2ccccc2C(=O)N([C@@H](C)CO)C[C@H]1C | -86* | -4 | 44
CCCNC(=O)N1CC2(CN(C(=O)C3CCC3)C2)c2c([nH]c3cc(OC)ccc23)[C@@H]1CO | -84* | -5 | .
CC(C)CC#Cc1ccc([C@@H]2[C@H](CO)N3CCCCN(S(=O)(=O)Cc4ccccc4)C[C@@H]23)cc1 | -84* | -2 | 93
CC(C)c1cn(CC[C@H]2CC[C@H](NC(=O)c3cccc(F)c3)[C@H](CO)O2)nn1 | 1 | . | -27
C[C@H](CO)N1C[C@H](C)[C@H](CN(C)Cc2ccc(-c3ccccc3)cc2)OCc2ccccc2-c2c(n(C)c3ccccc23)C1=O | ? | 18 | .
N#C[C@H]1[C@@H](c2ccccc2-c2ccccc2F)[C@@H](CO)N1C(=O)C1CCOCC1 | -95* | -7 | .
O=S(=O)(Cc1ccccc1)N1[C@H](CO)[C@@H](c2ccccc2)C12CN(CCC(F)(F)F)C2 | -84* | 15 | .
CC(C)c1cn(CC[C@@H]2CC[C@H](NC(=O)Nc3cc(Cl)cc(Cl)c3)[C@H](CO)O2)nn1 | 4 | . | -55
C[C@@H]1CN([C@H](C)CO)C(=O)c2cc(C#CC3CC3)cnc2O[C@H]1CN(C)C(=O)Cc1ccccn1 | -5 | . | 28
CN(C)C(=O)c1cccc(-c2ccccc2[C@@H]2[C@H](C#N)N(C(=O)C3CCCCC3)[C@H]2CO)c1 | -3 | -11 | .
C[C@@H]1CN([C@H](C)CO)C(=O)CCCn2cc(nn2)CO[C@H]1CN(C)C(=O)c1ccc(N2CCN(C)CC2)cc1 | -2 | -8 | -5
